In the supplement of paper PMC10849652:
About 7,900 targets were measured; listed, in parts, are those with a hit and a random draw of the rest. About 0.6% of all pairs of compound and target were hits.

Compound: c1cn2cc(-c3ccc4cn[nH]c4c3)nc(Nc3ccc(N4CCOCC4)cc3)c2n1 [entospletinib]
Test: log2 fold change, soluble protein after heating vs DMSO (PISA); higher = thermal stabilisation; K562 cells, 10 uM, 30 min; active = over 0.2 and 3.5 SD of the protein, either way, in both replicates (recomputed)
In short: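 Thermal stability values are relative to control samples and come from duplicates. They are expressed as log2 fold changes. For measurement, K562 cells (2×10^6 cells/mL) received 10 μM compound for 30 min, and aliquots were heated for 3 min over 48°C-58°C, pooled, and extracted at 4°C in PBS with 0.5% NP-40. Soluble protein, the supernatant after 21,000xg for 90 min, was quantified by TMTpro 16plex LC-MS/MS with equalised channel sums.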

Sequence of UniProt P50570 (P50570 whole entry, looked up): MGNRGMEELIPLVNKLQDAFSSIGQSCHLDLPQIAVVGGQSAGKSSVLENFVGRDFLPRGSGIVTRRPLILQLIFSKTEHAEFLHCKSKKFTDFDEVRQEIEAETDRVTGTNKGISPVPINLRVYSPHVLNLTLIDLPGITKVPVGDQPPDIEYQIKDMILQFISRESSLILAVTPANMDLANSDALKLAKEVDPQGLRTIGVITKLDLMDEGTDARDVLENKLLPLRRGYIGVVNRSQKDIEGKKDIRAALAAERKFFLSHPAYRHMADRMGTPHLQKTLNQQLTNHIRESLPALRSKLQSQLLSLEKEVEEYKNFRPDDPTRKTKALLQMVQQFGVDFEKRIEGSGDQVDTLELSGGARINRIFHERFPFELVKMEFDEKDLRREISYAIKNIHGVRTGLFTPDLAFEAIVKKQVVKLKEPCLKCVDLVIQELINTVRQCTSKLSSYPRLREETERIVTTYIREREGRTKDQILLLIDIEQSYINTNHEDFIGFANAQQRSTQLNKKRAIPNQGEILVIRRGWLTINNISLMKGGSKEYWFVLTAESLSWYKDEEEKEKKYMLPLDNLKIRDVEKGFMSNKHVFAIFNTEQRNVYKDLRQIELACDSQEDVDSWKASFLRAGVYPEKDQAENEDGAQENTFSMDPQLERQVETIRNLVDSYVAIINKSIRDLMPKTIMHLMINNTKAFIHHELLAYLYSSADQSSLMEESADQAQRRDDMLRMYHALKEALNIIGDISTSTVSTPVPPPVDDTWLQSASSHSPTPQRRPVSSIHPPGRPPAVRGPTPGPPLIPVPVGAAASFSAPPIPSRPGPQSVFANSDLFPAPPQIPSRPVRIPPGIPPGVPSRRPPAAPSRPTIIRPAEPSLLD
Sequence of UniProt P0CG12 (P0CG12 whole entry, looked up): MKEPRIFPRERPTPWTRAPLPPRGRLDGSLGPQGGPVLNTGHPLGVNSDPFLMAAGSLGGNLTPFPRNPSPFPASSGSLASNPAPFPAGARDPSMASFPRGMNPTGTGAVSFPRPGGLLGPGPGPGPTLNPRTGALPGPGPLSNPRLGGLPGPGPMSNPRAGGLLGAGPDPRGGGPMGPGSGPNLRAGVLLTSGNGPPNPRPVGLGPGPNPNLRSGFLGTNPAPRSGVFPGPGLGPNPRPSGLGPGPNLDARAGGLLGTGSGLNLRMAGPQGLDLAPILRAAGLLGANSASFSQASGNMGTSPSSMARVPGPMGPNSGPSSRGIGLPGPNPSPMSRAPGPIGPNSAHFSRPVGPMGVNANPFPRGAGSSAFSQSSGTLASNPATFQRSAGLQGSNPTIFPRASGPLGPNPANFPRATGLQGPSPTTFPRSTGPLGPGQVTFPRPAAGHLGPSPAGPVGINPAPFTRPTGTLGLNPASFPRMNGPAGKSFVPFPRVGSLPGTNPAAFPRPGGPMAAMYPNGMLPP
Sequence of UniProt P10619 (P10619 whole entry, looked up): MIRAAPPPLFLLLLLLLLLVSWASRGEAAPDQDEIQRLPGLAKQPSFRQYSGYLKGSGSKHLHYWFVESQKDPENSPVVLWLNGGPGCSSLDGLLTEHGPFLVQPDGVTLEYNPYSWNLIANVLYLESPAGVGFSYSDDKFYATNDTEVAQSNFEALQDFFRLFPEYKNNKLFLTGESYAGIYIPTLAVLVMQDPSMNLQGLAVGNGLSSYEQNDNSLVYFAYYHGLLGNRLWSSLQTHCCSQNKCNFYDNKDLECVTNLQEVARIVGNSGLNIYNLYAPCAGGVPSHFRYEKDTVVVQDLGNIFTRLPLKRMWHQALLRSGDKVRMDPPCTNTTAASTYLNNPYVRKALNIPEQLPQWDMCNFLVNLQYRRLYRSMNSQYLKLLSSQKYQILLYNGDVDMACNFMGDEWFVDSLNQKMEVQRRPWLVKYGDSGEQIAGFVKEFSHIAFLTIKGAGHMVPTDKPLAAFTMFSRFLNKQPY
Sequence of UniProt P06730 (P06730 whole entry, looked up): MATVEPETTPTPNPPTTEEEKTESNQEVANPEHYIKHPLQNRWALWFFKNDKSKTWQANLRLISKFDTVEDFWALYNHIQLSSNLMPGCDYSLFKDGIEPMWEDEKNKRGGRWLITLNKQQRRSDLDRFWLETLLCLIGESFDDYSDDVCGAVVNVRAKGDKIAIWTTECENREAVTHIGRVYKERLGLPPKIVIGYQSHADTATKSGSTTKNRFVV
Sequence of UniProt P25685 (P25685 whole entry, looked up): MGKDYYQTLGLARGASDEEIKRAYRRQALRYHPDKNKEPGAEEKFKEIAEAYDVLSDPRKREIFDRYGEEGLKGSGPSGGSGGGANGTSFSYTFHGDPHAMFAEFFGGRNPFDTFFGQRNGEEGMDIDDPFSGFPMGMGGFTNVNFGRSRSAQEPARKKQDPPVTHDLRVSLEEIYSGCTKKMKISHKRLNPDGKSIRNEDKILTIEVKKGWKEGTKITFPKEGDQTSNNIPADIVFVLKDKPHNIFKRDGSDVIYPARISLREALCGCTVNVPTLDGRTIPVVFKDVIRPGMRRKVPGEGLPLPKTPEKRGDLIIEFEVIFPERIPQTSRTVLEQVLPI
Sequence of UniProt P12259 (P12259 whole entry, looked up): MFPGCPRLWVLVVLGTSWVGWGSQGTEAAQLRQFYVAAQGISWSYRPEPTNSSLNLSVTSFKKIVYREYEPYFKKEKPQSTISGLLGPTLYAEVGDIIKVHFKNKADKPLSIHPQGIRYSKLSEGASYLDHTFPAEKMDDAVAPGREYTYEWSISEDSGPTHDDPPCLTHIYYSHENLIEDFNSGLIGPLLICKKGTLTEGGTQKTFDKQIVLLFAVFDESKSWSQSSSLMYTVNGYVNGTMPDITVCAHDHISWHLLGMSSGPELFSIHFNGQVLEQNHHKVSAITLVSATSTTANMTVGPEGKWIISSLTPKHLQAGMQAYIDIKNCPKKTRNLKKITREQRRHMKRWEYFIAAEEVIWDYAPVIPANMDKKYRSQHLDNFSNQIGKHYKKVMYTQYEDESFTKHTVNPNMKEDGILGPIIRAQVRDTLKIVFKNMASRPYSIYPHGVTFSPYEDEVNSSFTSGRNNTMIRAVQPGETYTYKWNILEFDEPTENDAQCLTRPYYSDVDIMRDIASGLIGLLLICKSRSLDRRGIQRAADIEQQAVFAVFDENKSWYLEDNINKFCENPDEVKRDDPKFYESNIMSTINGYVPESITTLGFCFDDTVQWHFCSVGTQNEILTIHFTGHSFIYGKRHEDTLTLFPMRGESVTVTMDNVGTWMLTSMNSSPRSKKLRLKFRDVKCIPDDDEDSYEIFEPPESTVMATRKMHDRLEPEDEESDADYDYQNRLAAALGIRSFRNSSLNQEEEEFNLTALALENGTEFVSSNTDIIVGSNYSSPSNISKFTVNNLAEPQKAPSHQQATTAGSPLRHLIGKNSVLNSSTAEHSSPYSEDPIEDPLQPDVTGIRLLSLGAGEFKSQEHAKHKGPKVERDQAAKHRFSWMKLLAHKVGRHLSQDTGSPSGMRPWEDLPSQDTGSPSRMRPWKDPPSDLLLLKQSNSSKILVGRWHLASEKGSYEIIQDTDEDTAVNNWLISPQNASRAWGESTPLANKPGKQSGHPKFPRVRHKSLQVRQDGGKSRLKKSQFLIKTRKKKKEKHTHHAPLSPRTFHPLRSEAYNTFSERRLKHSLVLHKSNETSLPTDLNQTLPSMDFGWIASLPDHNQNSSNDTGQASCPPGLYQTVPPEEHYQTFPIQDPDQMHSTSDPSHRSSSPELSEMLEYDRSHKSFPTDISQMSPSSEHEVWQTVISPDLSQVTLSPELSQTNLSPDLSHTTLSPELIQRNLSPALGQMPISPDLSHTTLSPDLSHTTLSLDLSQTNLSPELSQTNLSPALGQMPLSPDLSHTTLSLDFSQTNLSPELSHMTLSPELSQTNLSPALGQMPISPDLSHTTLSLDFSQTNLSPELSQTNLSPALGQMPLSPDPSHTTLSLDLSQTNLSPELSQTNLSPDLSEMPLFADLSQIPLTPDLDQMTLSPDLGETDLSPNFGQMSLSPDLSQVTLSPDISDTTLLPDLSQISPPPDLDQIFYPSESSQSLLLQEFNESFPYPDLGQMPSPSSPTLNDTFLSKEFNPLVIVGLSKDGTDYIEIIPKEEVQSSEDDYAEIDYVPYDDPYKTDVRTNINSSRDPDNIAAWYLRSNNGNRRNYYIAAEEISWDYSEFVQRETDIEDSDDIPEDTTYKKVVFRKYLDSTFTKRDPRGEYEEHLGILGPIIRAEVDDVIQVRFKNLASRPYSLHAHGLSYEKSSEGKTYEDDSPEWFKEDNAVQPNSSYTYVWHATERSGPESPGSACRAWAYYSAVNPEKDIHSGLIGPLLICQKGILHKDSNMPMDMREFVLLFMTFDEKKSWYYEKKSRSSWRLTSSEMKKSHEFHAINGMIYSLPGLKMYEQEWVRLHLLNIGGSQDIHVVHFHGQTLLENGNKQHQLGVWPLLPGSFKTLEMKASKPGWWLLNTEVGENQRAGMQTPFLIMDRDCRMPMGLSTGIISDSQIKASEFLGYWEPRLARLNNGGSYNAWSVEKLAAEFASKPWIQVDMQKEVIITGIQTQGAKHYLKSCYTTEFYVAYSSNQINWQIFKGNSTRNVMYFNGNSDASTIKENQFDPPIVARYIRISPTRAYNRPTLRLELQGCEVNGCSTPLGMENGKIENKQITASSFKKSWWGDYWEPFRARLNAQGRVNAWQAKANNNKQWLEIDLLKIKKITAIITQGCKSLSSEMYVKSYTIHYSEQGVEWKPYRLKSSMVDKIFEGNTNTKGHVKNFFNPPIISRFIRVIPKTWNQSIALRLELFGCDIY
Sequence of UniProt P09668 (P09668 whole entry, looked up): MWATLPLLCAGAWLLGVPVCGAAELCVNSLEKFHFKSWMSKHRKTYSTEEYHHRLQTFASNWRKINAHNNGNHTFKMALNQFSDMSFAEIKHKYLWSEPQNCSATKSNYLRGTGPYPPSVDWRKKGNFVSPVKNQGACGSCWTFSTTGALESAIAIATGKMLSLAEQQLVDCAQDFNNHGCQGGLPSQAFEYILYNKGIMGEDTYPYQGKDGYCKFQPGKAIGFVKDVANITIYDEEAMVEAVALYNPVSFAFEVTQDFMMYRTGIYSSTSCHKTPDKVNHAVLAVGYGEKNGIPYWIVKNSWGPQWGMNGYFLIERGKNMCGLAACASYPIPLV

log2 fold change, inactive:
FAM160B1 (UniProt Q5W0V3) 0.008
DNAJB1 (UniProt P25685) -0.085
CTSZ (UniProt Q9UBR2) 0.13
DNM2 isoform 4 (UniProt P50570) -0.257
DNM2 (UniProt P50570) -0.017
F5 (UniProt P12259) 0.133
CTSL (UniProt P07711) 0.091
EIF4E isoform 2 (UniProt P06730) 0.062
EVC2 (UniProt Q86UK5) -0.104
ECH1 (UniProt Q13011) 0.024
CTSA (UniProt P10619) 0.041
EOGT (UniProt Q5NDL2) 0.005
EEF2K (UniProt O00418) 0.09
EXOC5 (UniProt O00471) 0.002
DMXL1 (UniProt Q9Y485) 0.04
DHRS13 (UniProt Q6UX07) -0.111
DDX27 (UniProt Q96GQ7) -0.035
CWF19L2 (UniProt Q2TBE0) -0.162
DUS2 (UniProt Q9NX74) -0.063
EGLN1 (UniProt Q9GZT9) 0
DDX46 (UniProt Q7L014) -0.043
EHBP1 (UniProt Q8NDI1) -0.082
FAM117A (UniProt Q9C073) 0.067
DIAPH1 (UniProt O60610) 0.1
EXTL2 (UniProt Q9UBQ6) 0.03
DHX40 (UniProt Q8IX18) -0.055
EXOC6 (UniProt Q8TAG9) 0.014
DBN1 isoform 3 (UniProt Q16643) -0.038
CUEDC2 (UniProt Q9H467) 0.01
FAM118B (UniProt Q9BPY3) -0.011
DCAF4 (UniProt Q8WV16) -0.146
DERPC (UniProt P0CG12) 0.125
CTSS (UniProt P25774) 0.07
CTSH (UniProt P09668) -0.021
EXOSC10 (UniProt Q01780) 0.1
